The values below come from PubChem BioAssay (NCI).

Among the test systems are NCI-H23 lung; NCI-H226 lung; NCI-H322M lung; HOP-62 NSCLC; HOP-92 NSCLC; NCI-H522 lung; A549/ATCC NSCLC; 786-0 renal; COLO 205 colon; DU-145 prostate; K-562 leukemia; MALME-3M melanoma; MDA-MB-231 breast; RXF 393 renal; SF-268 CNS; SF-295 CNS; SF-539 CNS; UACC-257 melanoma; M14 melanoma.
Common to all, as to test: NCI-60 one-dose screen, 48 h (100 = growth as untreated, 0 = no growth, -100 = all killed)
Common to all, as to settings: 10 µM unless noted

The panel holds about 83,000 compounds, 20% with a hit somewhere; the sample as a whole holds those more often.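 Interpretation: 100, growth as untreated; towards 0, rising growth inhibition; 0, no net growth; 0 to -100, cell death. Compounds scoring below 10 were considered active.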 Unmarked numbers belong to inactive results. The source made the active and inactive calls.

Regarding `CCn1cc(C(=O)N/N=C/c2ccccc2)c(=O)c2cc(F)c(N3CCNC(C)C3)c(F)c21` (centres undefined), the growth in the assay on NCI-H23 lung is 68.5%; in the assay on NCI-H226 lung, 87.4%; with NCI-H322M lung it was 52.4%; in the assay with HOP-62 NSCLC, 68.6%; in the assay on HOP-92 NSCLC it was 55.8%; in the assay on NCI-H522 lung, -75.3% (active). The growth in the assay with A549/ATCC NSCLC is -83.9% (active); with 786-0 renal, -67.4% (active); with COLO 205 colon, -74.4% (active); in the assay on DU-145 prostate, -87.9% (active); in the assay on K-562 leukemia, -39.4% (active); in the assay on MALME-3M melanoma it was -78% (active). Also, the growth with MDA-MB-231 breast is -70.4% (active); in the assay on RXF 393 renal it was -61.3% (active); in the assay with SF-268 CNS, 38.9%; in the assay on SF-295 CNS, 8.87% (active); in the assay on SF-539 CNS it was -86.9% (active); in the assay on UACC-257 melanoma, 39.6%. Further, the growth in the assay with M14 melanoma was -49.7% (active).

`O=C(Cn1nc(-c2cccc3ccccc23)ccc1=O)NCc1cccc(Cl)c1`: the growth in the assay with NCI-H23 lung is 45.2% [50 µM]; with NCI-H226 lung, 38.2% [50 µM]; with NCI-H322M lung, 70.4% [50 µM]; in the assay with HOP-62 NSCLC it was 72.2% [50 µM]; in the assay with HOP-92 NSCLC it was 26.3% [50 µM]; in the assay on NCI-H522 lung, 17.1% [50 µM]. Moreover, the growth is 28.5% [50 µM] with A549/ATCC NSCLC; 37.7% [50 µM] in the assay on 786-0 renal; 37.3% [50 µM] with COLO 205 colon; 55.7% [50 µM] in the assay on DU-145 prostate; 20.4% [50 µM] in the assay on K-562 leukemia; 70.5% [50 µM] with MALME-3M melanoma. In addition, the growth in the assay with MDA-MB-231 breast is 55% [50 µM]; with RXF 393 renal it was 37.7% [50 µM]; in the assay with SF-268 CNS, 52.9% [50 µM]; in the assay on SF-295 CNS, 18.7% [50 µM]; in the assay with SF-539 CNS it was 58.3% [50 µM]; with UACC-257 melanoma, 44.2% [50 µM]. Besides, the growth with M14 melanoma is 34% [50 µM].

As to `COC1C(O)CC(OC2CC(OC3CC(O[C@@H]4C(=O)c5c(cc6cc(OC7CC(OC8CC(O)C(O)C(C)O8)C(O)C(C)O7)c(C)c(O)c6c5O)CC4[C@H](OC)[C@@H](O)C(C)=O)OC(C)C3O)OC(C)C2O)OC1C` (some centres undefined), the growth was -12.1% (active) with NCI-H23 lung; -16.6% (active) with NCI-H226 lung; 4.31% (active) in the assay on NCI-H322M lung; -3.94% (active) with HOP-62 NSCLC; 5.01% (active) in the assay on HOP-92 NSCLC; -26.4% (active) in the assay with NCI-H522 lung. Moreover, the growth with A549/ATCC NSCLC was 3.44% (active); in the assay on 786-0 renal it was 8.03% (active); in the assay on COLO 205 colon, -21.3% (active); in the assay with DU-145 prostate it was 15.8%; in the assay with K-562 leukemia, 9.22% (active); in the assay on MALME-3M melanoma, -11.6% (active). In addition, the growth with MDA-MB-231 breast was 36.2%; with RXF 393 renal, -57.5% (active); in the assay with SF-268 CNS, 21.5%; in the assay on SF-295 CNS, 8.38% (active); in the assay on SF-539 CNS, -6.81% (active); in the assay on UACC-257 melanoma, -14.7% (active). In the assay with M14 melanoma, the growth was -21.2% (active).

Consider `COc1ccccc1/C=C/C(=O)Nc1ccc(F)cc1`, for which the growth is 88.2% with NCI-H23 lung; 98% in the assay with NCI-H226 lung; 104% with NCI-H322M lung; 88.7% with HOP-62 NSCLC; 86.8% with HOP-92 NSCLC; 72.4% in the assay with NCI-H522 lung. Moreover, the growth in the assay on A549/ATCC NSCLC was 92.9%; in the assay with 786-0 renal, 97.7%; with COLO 205 colon, 101%; with DU-145 prostate it was 98.6%; in the assay with K-562 leukemia, 84.8%; in the assay on MALME-3M melanoma, 95.9%. Moreover, the growth was 88.6% in the assay on MDA-MB-231 breast; 102% in the assay on RXF 393 renal; 99.7% in the assay on SF-268 CNS; 96% in the assay on SF-295 CNS; 101% in the assay on SF-539 CNS; 99.4% in the assay on UACC-257 melanoma. The growth in the assay with M14 melanoma was 96.7%.

With `CNC(=O)c1cc(Oc2ccc3c(c2)sc2nc(-c4ccc(NC(=O)[C@@H](NC(=O)OC)C(C)C)cc4)cn23)ccn1`, the growth in the assay with NCI-H23 lung is 77.6%; with NCI-H226 lung, 56.9%; in the assay on NCI-H322M lung, 107%; in the assay with HOP-62 NSCLC it was 82.5%; in the assay with HOP-92 NSCLC, 61.7%; in the assay on NCI-H522 lung, 43.6%. The growth with A549/ATCC NSCLC was 80.8%; with 786-0 renal, 87.4%; in the assay with COLO 205 colon, 63.9%; in the assay with DU-145 prostate, 84.8%; with K-562 leukemia, 47.3%; in the assay on MALME-3M melanoma, 49.4%. Also, the growth is 71.9% in the assay on MDA-MB-231 breast; 85.3% in the assay on RXF 393 renal; 82.5% in the assay on SF-268 CNS; 68.7% in the assay on SF-295 CNS; 88.2% in the assay on SF-539 CNS; 59.5% in the assay on UACC-257 melanoma. The growth in the assay on M14 melanoma is 64.1%.

Regarding `Cc1ccc(C2CC(c3cccc(Nc4ccncc4)c3)=Nc3c(N)nc(N)nc3N2)cc1` (centres undefined), the growth in the assay on NCI-H23 lung is 56%; in the assay with NCI-H226 lung, 88.9%; with NCI-H322M lung it was 67.4%; in the assay with HOP-62 NSCLC, 86.4%; in the assay on HOP-92 NSCLC, 49.8%; in the assay with NCI-H522 lung, 75.7%. In addition, the growth in the assay with A549/ATCC NSCLC was 28.3%; in the assay with 786-0 renal, 36.4%; in the assay on COLO 205 colon, 52.3%; in the assay on DU-145 prostate, 70.9%; in the assay on K-562 leukemia it was 21.3%; with MALME-3M melanoma it was 78.7%. Besides, the growth with MDA-MB-231 breast is 66.1%; with RXF 393 renal, 55.6%; in the assay on SF-268 CNS, 63.1%; in the assay on SF-295 CNS, 67%; in the assay on SF-539 CNS it was 67.9%; in the assay on UACC-257 melanoma, 63.7%. Besides, the growth in the assay on M14 melanoma was 42.3%.
